CYP2C19 activ – increases human CYP2C19 enzyme activity; P33261; recombinant CYP2C19, luciferin-H EGE luminescence; stronger effect = higher value; 0 = fully inhibited enzyme, 1 = untreated enzyme; activation factor at 5 µM; 96,000 tested, under 10 active; AID 1025;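 active means activation factor of at least 2 at 5 µM in the primary screen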
PLK1 inh – inhibitors of human PLK1 kinase; inhibition, % at 10 µM; AID 619; recombinant PLK1 kinase, TR-FRET peptide phosphorylation; 0.53% of 97,000 active;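 active means inhibition of 50% or more in the single-concentration screen; inactive means inhibition below 50%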
Target sequence (P53350 whole entry, looked up): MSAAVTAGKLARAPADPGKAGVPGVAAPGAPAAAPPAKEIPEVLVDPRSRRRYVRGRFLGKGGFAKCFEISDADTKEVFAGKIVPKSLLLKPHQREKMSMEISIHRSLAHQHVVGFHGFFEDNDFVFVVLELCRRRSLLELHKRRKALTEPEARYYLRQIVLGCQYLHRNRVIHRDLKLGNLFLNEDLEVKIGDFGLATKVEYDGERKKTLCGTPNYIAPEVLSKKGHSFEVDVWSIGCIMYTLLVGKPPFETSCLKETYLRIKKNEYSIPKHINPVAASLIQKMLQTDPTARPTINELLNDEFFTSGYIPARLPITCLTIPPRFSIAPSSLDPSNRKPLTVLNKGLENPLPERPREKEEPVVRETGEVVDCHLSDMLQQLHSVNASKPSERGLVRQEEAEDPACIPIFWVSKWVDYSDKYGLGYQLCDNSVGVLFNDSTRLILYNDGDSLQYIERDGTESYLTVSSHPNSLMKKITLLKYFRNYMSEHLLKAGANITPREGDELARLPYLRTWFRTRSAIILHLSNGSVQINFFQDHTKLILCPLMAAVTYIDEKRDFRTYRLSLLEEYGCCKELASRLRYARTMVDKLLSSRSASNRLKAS
CYP2C9 activ – increases human cytochrome P450 2C9 activity. recombinant CYP2C9, luciferin-H conversion, luminescence; stronger effect = higher value; factor 1 = untreated enzyme, 0 = blocked. P11712. activation factor at 5 µM. AID 1024. 1.4% of 96,000 active;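 active means activation factor of 2 or more for CYP2C9 at a 5 µM dose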
CYP2C9 inhib – inhibitors of human CYP2C9; P11712; CYP2C9 Supersomes, luciferin-H conversion, luminescence; inhibition, % at 5 µM; 20% of 96,000 active; AID 777;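 active means blocking of liver enzyme CYP2C9 beyond about 50% at 5 µM, limit read from the data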
CYP2C19 inh – inhibitors of human CYP2C19 | CYP2C19 Supersomes, luciferin-H EGE luminescence, 30 min | inhibition, % at 5 µM | 21% of 96,000 active;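 active means CYP2C19 inhibition above a set limit at 5 µM in the primary screen, cut at about 50% in these data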
PLK1 PBD inh – blocks phosphopeptide binding to human Plk1 polo box domain; P53350; Plk1 PBD phosphopeptide binding, fluorescence polarization; inhibition, %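 (tested at about 20 µM)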; 0.13% of 97,000 active; AID 693; in the data active means inhibition above about 34%, passing the limit was not always enough
Hits are given with their value. In the library only some 28% were active in any assay of this set; here they are far more common.

`CC(NC(=O)CCC1COc2ccccc2O1)c1ccccc1` (stereo not given) gave CYP2C19 activ inactive, PLK1 inh inactive, CYP2C9 activ inactive, CYP2C9 inhib inactive, CYP2C19 inh 50.6 and PLK1 PBD inh inactive.
Screening Cc1ncsc1CCSc1n[nH]c(=O)n1-c1ccccc1 returned CYP2C19 activ inactive, PLK1 inh inactive, CYP2C9 activ inactive, CYP2C9 inhib inactive, CYP2C19 inh inactive and PLK1 PBD inh inactive.
Screening CCOC(=O)c1c(NC(=O)CSc2nnc(-c3cccnc3)n2Cc2ccco2)sc(C)c1C returned CYP2C19 activ inactive, PLK1 inh inactive, CYP2C9 activ inactive, CYP2C9 inhib 66, CYP2C19 inh inactive and PLK1 PBD inh inactive.
For C=CCNCc1cccn1-c1ccccc1 the results were CYP2C19 activ inactive, PLK1 inh inactive, CYP2C9 activ inactive, CYP2C9 inhib inactive, CYP2C19 inh inactive and PLK1 PBD inh inactive.
COc1ccc(S(=O)(=O)C(C#N)c2nc3ccccc3nc2N2CCCCC2)cc1 (stereo not given) was read as CYP2C19 activ inactive, PLK1 inh inactive, CYP2C9 activ inactive, CYP2C9 inhib 64, CYP2C19 inh 57 and PLK1 PBD inh inactive.
CCCCNc1ncnc2c1cnn2-c1ccc(C)cc1C was read as CYP2C19 activ inactive, CYP2C9 activ inactive, CYP2C9 inhib inactive and CYP2C19 inh inactive.
`COC(=O)c1ccc(NC(=O)Cc2ccccc2)cc1` gave CYP2C19 activ inactive, PLK1 inh inactive, CYP2C9 activ inactive, CYP2C9 inhib 70, CYP2C19 inh 83 and PLK1 PBD inh inactive.
Screening Nc1cnn(C2CCCO2)c(=O)n1 (stereo not given) returned PLK1 inh inactive and PLK1 PBD inh inactive.
For CC(C)(C)n1ncc(Oc2ccc(Oc3cnn(C(C)(C)C)c(=O)c3Cl)cc2)c(Cl)c1=O the results were PLK1 inh inactive and PLK1 PBD inh inactive.
Screening O=C(COC(=O)CCS(=O)(=O)c1ccc(Cl)cc1)NC1CCCCC1 returned CYP2C19 activ inactive, PLK1 inh inactive, CYP2C9 activ inactive, CYP2C9 inhib inactive, CYP2C19 inh inactive and PLK1 PBD inh inactive.
For CN(C)S(=O)(=O)c1ccc(NC(=O)c2ccc(Br)o2)cc1 the results were CYP2C19 activ inactive, PLK1 inh inactive, CYP2C9 activ inactive, CYP2C9 inhib inactive, CYP2C19 inh 54 and PLK1 PBD inh inactive.
For CCSC1=C(C#N)C(c2ccc(C)s2)CC(=O)N1 (stereo not given) the results were CYP2C19 activ inactive, PLK1 inh inactive, CYP2C9 activ inactive, CYP2C9 inhib 52, CYP2C19 inh 69 and PLK1 PBD inh inactive.
For COc1ccc(/C=C2\SC(=S)N(NC(=O)c3csc4c3CCCC4)C2=O)cc1 the results were CYP2C19 activ inactive, PLK1 inh inactive, CYP2C9 activ inactive, CYP2C9 inhib inactive, CYP2C19 inh inactive and PLK1 PBD inh inactive.
`CC(=O)c1ccc(NS(=O)(=O)Cc2ccccc2)cc1` gave CYP2C19 activ inactive, PLK1 inh inactive, CYP2C9 activ inactive, CYP2C9 inhib 97, CYP2C19 inh 93 and PLK1 PBD inh inactive.
CC(C)NC(=O)Cn1c(SCC(=O)N2CCc3ccccc3C2)nc2ccccc21 was read as CYP2C19 activ inactive, CYP2C9 activ inactive, CYP2C9 inhib inactive and CYP2C19 inh inactive.
Screening COc1cc(NC(=O)c2cc3sccc3n2C)cc(OC)c1 returned CYP2C19 activ inactive, PLK1 inh inactive, CYP2C9 activ inactive, CYP2C9 inhib 80, CYP2C19 inh 86 and PLK1 PBD inh inactive.
For Cc1ccc(Cn2cnc3c(nnn3Cc3ccc(Cl)cc3)c2=O)cc1 the results were CYP2C19 activ inactive, PLK1 inh inactive, CYP2C9 activ inactive, CYP2C9 inhib inactive, CYP2C19 inh inactive and PLK1 PBD inh inactive.
O=C(O)CCn1c(C2CCCCC2)nc2ccccc21 was read as CYP2C19 activ inactive, CYP2C9 activ inactive, CYP2C9 inhib inactive and CYP2C19 inh inactive.
`COc1cc(C(=O)Nc2cccc(-c3nc4ncccc4o3)c2C)cc(OC)c1OC` gave CYP2C19 activ inactive, PLK1 inh inactive, CYP2C9 activ inactive, CYP2C9 inhib inactive, CYP2C19 inh inactive and PLK1 PBD inh inactive.
Cc1nc2ccc(Cl)cc2nc(C)/c1=N\O was read as CYP2C19 activ inactive, PLK1 inh inactive, CYP2C9 activ inactive, CYP2C9 inhib inactive, CYP2C19 inh inactive and PLK1 PBD inh inactive.
For CCn1c(C2CC(=O)N(c3ccc(C)c(C)c3)C2)nc2ccccc21 (stereo not given) the results were CYP2C19 activ inactive, CYP2C9 activ inactive, CYP2C9 inhib inactive and CYP2C19 inh 53.
COc1ccc(C2=NN3C(C2)c2ccccc2OC32C(=O)N(C)c3ccccc32)cc1 (stereo not given) was read as CYP2C19 activ inactive, PLK1 inh inactive, CYP2C9 activ inactive, CYP2C9 inhib inactive, CYP2C19 inh inactive and PLK1 PBD inh inactive.
For O=c1oc(-c2ccc(Br)o2)nc2ccccc12 the results were CYP2C19 activ inactive, PLK1 inh inactive, CYP2C9 activ inactive, CYP2C9 inhib inactive, CYP2C19 inh 77 and PLK1 PBD inh inactive.
`O=C(CCc1nc(-c2ccccc2F)no1)NCCN1CCc2ccccc2C1` gave CYP2C19 activ inactive, PLK1 inh inactive, CYP2C9 activ inactive, CYP2C9 inhib inactive, CYP2C19 inh 60.2 and PLK1 PBD inh inactive.
Screening CC(=O)c1c(C)[nH]c(C(=O)NC2=NCCS2)c1C returned CYP2C19 activ inactive, PLK1 inh inactive, CYP2C9 activ inactive, CYP2C9 inhib 64, CYP2C19 inh inactive and PLK1 PBD inh inactive.
`O=C1C2Sc3[nH]c(=O)sc3C(c3ccccc3)C2C(=O)N1c1ccc(Cl)cc1` (stereo not given) gave CYP2C19 activ inactive, PLK1 inh inactive, CYP2C9 activ inactive, CYP2C9 inhib 52.3, CYP2C19 inh 67.2 and PLK1 PBD inh inactive.
Screening COc1cc2nc(COc3ccc(C#N)cc3)n(CC#N)c(=O)c2cc1OC returned CYP2C19 activ inactive, PLK1 inh inactive, CYP2C9 activ inactive, CYP2C9 inhib inactive, CYP2C19 inh inactive and PLK1 PBD inh inactive.
For CC(C)CC1(C)NC(=O)N(CCN2C(=O)c3ccccc3C2=O)C1=O (stereo not given) the results were CYP2C19 activ inactive, PLK1 inh inactive, CYP2C9 activ inactive, CYP2C9 inhib inactive, CYP2C19 inh 75 and PLK1 PBD inh inactive.
Screening CCn1c(SCC(=O)N2CCN(c3cccc(Cl)c3)CC2)nc2ccccc2c1=O returned PLK1 inh inactive and PLK1 PBD inh inactive.
`Cc1cc(C(F)(F)F)nn1Cc1n[nH]c(=S)n1Cc1ccccc1` gave PLK1 inh inactive and PLK1 PBD inh inactive.
`CC(=O)N(Cc1cc(=O)[nH]c2ccccc12)c1ccc(C)cc1` gave CYP2C19 activ inactive, PLK1 inh inactive, CYP2C9 activ inactive, CYP2C9 inhib 64, CYP2C19 inh 51 and PLK1 PBD inh inactive.

Assay outcomes: PubChem BioAssay, several laboratories
